Data taken from ChEMBL document CHEMBL2218924, “A broad activity screen in support of a chemogenomic map for kinase signalling research and drug discovery” (Biochem J, 2013).

The compounds below were run against PAS domain-containing serine/threonine-protein kinase (Homo sapiens) (UniProt Q96RG2). Settings: at 1 µM.
Chain of PAS domain-containing serine/threonine-protein kinase (Homo sapiens) (Q96RG2 whole entry, the tested form may be a part): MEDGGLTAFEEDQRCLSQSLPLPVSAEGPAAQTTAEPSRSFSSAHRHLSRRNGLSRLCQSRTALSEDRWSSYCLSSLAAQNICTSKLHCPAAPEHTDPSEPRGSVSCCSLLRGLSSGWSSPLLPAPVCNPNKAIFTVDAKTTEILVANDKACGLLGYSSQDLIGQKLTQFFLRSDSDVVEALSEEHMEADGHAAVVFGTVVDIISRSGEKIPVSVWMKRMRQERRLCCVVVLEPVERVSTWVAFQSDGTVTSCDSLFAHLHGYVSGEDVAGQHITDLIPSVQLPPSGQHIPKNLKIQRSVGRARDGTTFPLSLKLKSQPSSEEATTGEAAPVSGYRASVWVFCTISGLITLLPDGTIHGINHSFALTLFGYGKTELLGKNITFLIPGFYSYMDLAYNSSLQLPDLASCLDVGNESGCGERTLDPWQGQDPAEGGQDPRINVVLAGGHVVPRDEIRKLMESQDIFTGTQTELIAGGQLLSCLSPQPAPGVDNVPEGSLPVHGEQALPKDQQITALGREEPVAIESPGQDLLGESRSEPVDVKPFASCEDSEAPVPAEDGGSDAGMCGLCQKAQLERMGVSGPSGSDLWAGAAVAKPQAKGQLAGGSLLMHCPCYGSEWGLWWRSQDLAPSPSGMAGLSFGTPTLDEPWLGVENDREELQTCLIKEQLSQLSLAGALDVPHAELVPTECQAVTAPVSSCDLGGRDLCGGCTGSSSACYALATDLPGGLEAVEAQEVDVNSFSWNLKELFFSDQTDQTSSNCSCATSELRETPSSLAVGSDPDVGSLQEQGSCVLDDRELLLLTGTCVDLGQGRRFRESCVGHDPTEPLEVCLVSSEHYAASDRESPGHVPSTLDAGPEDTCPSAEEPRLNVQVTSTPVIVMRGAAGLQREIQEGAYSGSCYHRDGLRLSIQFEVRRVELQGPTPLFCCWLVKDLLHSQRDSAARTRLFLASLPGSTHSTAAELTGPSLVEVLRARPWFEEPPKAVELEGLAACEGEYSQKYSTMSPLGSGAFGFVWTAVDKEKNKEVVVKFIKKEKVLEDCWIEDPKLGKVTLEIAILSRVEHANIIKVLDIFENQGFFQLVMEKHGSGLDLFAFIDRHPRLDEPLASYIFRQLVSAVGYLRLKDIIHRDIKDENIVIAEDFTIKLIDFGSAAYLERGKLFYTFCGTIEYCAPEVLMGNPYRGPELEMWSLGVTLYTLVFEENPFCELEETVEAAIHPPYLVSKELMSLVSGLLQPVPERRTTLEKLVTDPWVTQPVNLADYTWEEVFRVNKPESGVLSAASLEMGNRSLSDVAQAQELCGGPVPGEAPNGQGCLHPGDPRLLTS
`CCCC(=O)Oc1ccc2[nH]c(C(=O)c3cc4ccccc4[nH]3)cc2c1` was tested, and the residual activity was 122%. With `O=C1Nc2ccccc2/C1=C1/Nc2ccccc2/C1=N\OCCC(O)CO` (centres undefined) the residual activity was 140%. `CC(=O)O/N=C1\C(=C2\C(=O)Nc3cc(Br)ccc32)Nc2ccccc21` was tested, and the residual activity was 93%. With `COc1ccc(CNc2nc(N(CCO)CCO)nc3c2ncn3C(C)C)cc1` the residual activity was 117%. Compound `COc1cc2ncnc(Nc3ccc(NC(=O)c4ccccc4)cc3)c2cc1OC` has a residual activity of 133%. `Ic1cccc(CSc2nnc(-c3ccncc3)o2)c1` was tested, and the residual activity was 108%. `NCCNc1ncc(C(N)=O)c(Nc2cccc(C(F)(F)F)c2)n1` gave a residual activity of 114%. For `O=[N+]([O-])c1ccc(-c2nc(-c3ccc(F)cc3)c(-c3ccncc3)[nH]2)cc1`, the residual activity was 126%. With `CC(C)c1nn(-c2c(Cl)cccc2Cl)c2nc(Cc3ccc(OCCO)cc3)[nH]c(=O)c12` the residual activity was 142%. In the case of `O=C(O)/C=C/c1cc(Br)c(Br)c(Br)c1Br`, the residual activity is reported as 63%. Work on `O=C1NC(=O)c2c1c1c3ccccc3[nH]c1c1[nH]c3cc(Br)ccc3c21` yielded a residual activity of 89%. For `O=S(=O)(NCCNC/C=C/c1ccc(Br)cc1)c1cccc2cnccc12`, the residual activity was 141%. With `CCCCc1c(-c2ccc(OC)cc2)[nH]c2nccnc12` the residual activity was 102%. In the case of `N#C/C(=C\c1ccc(O)c(O)c1)C(=O)NCc1ccccc1`, the residual activity is reported as 100%. For `Cc1nc2cc3nc(-c4cccs4)cnc3cc2n1C`, the residual activity was 98%. `Nc1ncnc2c1c(-c1ccc(Oc3ccccc3)cc1)cn2C1CCCC1` showed a residual activity of 108%. `O=C(O)c1ccc2c3c1cccc3c(=O)n1c3ccccc3nc21` was tested, and the residual activity was 111%. Compound `CN(C)CCCn1cc(C2=C(c3c[nH]c4ccccc34)C(=O)NC2=O)c2ccccc21` has a residual activity of 74%. `C[C@@H](N)[C@H]1CC[C@H](C(=O)Nc2ccncc2)CC1` gave a residual activity of 82%. In the case of `Cn1c2ccccc2c2c3c(c4c5ccccc5n(CCC#N)c4c21)CNC3=O`, the residual activity is reported as 93%. In the case of `O=C1C(Cl)=C(N2C(=O)CCC2=O)C(=O)c2ccccc21`, the residual activity is reported as 100%. `O=C1NC(=O)c2c1c1c3ccccc3[nH]c1n1cncc21` was tested, and the residual activity was 57%. In the case of `COc1cc2ncnc(Nc3ccc(O)c(Br)c3)c2cc1OC`, the residual activity is reported as 73%. With `O=Nc1c(-c2c(O)[nH]c3ccccc23)[nH]c2ccccc12` the residual activity was 112%. Work on `O=C1NC(=O)/C(=C/c2ccc3c(c2)OC(F)(F)O3)S1` yielded a residual activity of 81%. In the case of `CCCCc1c(-c2ccc(O)cc2)[nH]c2nccnc12`, the residual activity is reported as 146%. For `Cc1nc(-c2ccccc2)c(-c2ccncc2)o1`, the residual activity was 128%. `NC(=O)c1ccc2[nH]c(-c3ccc(Oc4ccc(Cl)cc4)cc3)nc2c1` was tested, and the residual activity was 134%. For `COc1cc2ncc(-c3ccccc3)nc2cc1OC`, the residual activity was 90%. Work on `CC(C)N(CCC(=O)c1ccc2ccccc2c1)Cc1ccccc1` yielded a residual activity of 126%. For `O=C(NC(NC(=S)Nc1ccc(F)c([N+](=O)[O-])c1)C(Cl)(Cl)Cl)C(c1ccccc1)c1ccccc1` (centres undefined), the residual activity was 103%. `CO[C@H]1[C@@H](OC)C[C@H](C)[C@@H](OC)C2=CC(=O)C=C(NC(=O)/C(C)=C/C=C/[C@H](OC)[C@@H](OC(N)=O)/C(C)=C/[C@@H]1C)C2=O` showed a residual activity of 125%. `CCN(CC)C(=O)c1ccc(Nc2nc(OCC3CCCCC3)c3nc[nH]c3n2)cc1` gave a residual activity of 135%. Work on `CN(C)c1ccc(/C=C2\C(=O)Nc3ccccc32)cc1` yielded a residual activity of 86%. Compound `O=C(Nc1cccc(Nc2nccc(Nc3cccc(C(F)(F)F)c3)n2)c1)C1CC1` has a residual activity of 75%. Compound `NC(=O)Nc1sc(-c2ccc(F)cc2)cc1C(N)=O` has a residual activity of 107%. For `Nc1ccc2ncnc(NCCc3ccc(Oc4ccccc4)cc3)c2c1`, the residual activity was 107%. `Cc1ccc(S(=O)(=O)/C=C/C#N)cc1` gave a residual activity of 82%. With `Nc1nc(Nc2ccc(S(N)(=O)=O)cc2)nn1C(=S)Nc1c(F)cccc1F` the residual activity was 108%.
